± gives the standard deviation of the averaged measurements.
Key:
[1] = system: CLZ3 (HCA2 human fibroblast dual HR-NHEJ reporter); experiment: NHEJ repair efficiency (GFP+ cells) relative to control (log10 fold); higher = more non-homologous end joining; details: 5 µM; doxycycline 0.5 ug/mL
[2] = system: CLZ3 (HCA2 human fibroblast dual HR-NHEJ reporter); experiment: HR repair efficiency (tdTomato+ cells) relative to control (log10 fold); higher = more homologous recombination; details: 5 µM; doxycycline 0.5 ug/mL
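Throughout, for HR repair efficiency (tdTomato+ cells) relative to control: compound given one day before doxycycline, which switches on I-SceI endonuclease expression to create double-strand breaks within the integrated reporter.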
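Throughout, for NHEJ repair efficiency (GFP+ cells) relative to control: compound given one day ahead of doxycycline, which switches on I-SceI endonuclease to cut the chromosomally integrated reporter and create DSBs.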

| Compound | NHEJ repair efficiency (log10) [1] | HR repair efficiency (log10) [2] |
| --- | --- | --- |
| COc1ccc2[nH]cc(CCNC(C)=O)c2c1 [Melatonin] | 0.0863 | 0.227 |
| C[C@H](CCC(=O)O)[C@H]1CC[C@H]2[C@@H]3C[C@H](O)[C@@H]4C[C@H](O)CC[C@]4(C)[C@H]3CC[C@]12C [Hyodesoxycholic acid] | -0.299 | -0.322 |
| C[C@H]1CC[C@@]2(OC1)O[C@H]1C[C@H]3[C@@H]4CC[C@@H]5C[C@@H](O)CC[C@]5(C)[C@H]4CC[C@]3(C)[C@H]1[C@@H]2C [Sarsasapogenin] | -0.068 | 0.0364 |
| CC(=O)OC1CC23CC(C)(O)C(CCC2C(C)(O)C2C4OC4C(C)(C)C12O)C3O (stereo not given) [Rhodojaponin Ii] | -0.0128 | -0.000636 |
| CC(=O)O[C@H]1[C@H](OCCc2ccc(O)c(O)c2)O[C@H](CO)[C@@H](OC(=O)/C=C/c2ccc(O)c(O)c2)[C@@H]1O[C@@H]1O[C@@H](C)[C@H](O)[C@@H](O)[C@H]1O [2-Acetylacteoside] | -0.00932 | -0.164 |
| Cn1c(=O)c2c(ncn2C)n(C)c1=O [Caffeine] | 0.103 | 0.0527 |
| CC12CCC(CC1)C(C)(C)O2 [Eucalyptol] | 0.0692 | 0.0216 |
| C[C@@H]1C(=O)O[C@H]2C[C@@]34O[C@@H]5OC(=O)[C@H](O)[C@@]56[C@H](C(C)(C)C)[C@H](O)C(OC3=O)[C@]64[C@]21O (stereo not given in full) [Ginkgolide J] | 0.0205 | 0.076 |
| C=C1C(=O)[C@@]23CC[C@@H]4C(C)(C)[C@H](O)CC[C@@]4(C)[C@@H]2[C@@H](O)C[C@@H]1C3 [Tenuifolin A] | -0.0342 | -0.13 |
| COc1ccc(-c2cc(=O)c3c(O)cc(O[C@@H]4O[C@H](CO[C@@H]5O[C@@H](C)[C@H](O)[C@@H](O)[C@H]5O)[C@@H](O)[C@H](O)[C@H]4O)cc3o2)cc1 [Linarin] | -0.0758 | 0.00777 |
| COc1cc2c(cc1OC)-c1cc3ccc4c(c3c[n+]1CC2)OCO4 [Epiberberine] | -0.03 | 0.05 |
| OCCc1ccc(O)cc1 [Tyrosol] | 0.117 | 0.306 |
| COc1ccc(/C=C/C(=O)O)cc1O [Isoferulic acid] | 0.104 | -0.0013 |
| COc1c(O)cc2c(c1O)[C@@H]1O[C@H](CO)[C@@H](O)[C@H](O)[C@H]1OC2=O [Bergenin] | 0.0025 | -0.0334 |
| NC(=O)c1cccnc1 [Nicotinamide] | 0.139 | 0.186 |
| CC(=O)C1=C(O)C=C2Oc3c(C(C)=O)c(O)c(C)c(O)c3C2(C)C1=O (stereo in doubt) [Usnic Acid] | 0.00929 | 0.00791 |
| C[C@@H]1O[C@@H](OC[C@H]2O[C@@H](Oc3cc(O)c4c(=O)cc(-c5ccc(O)cc5)oc4c3)[C@H](O[C@@H]3O[C@@H](C)[C@H](O)[C@@H](O)[C@H]3O)[C@@H](O)[C@@H]2O)[C@H](O)[C@H](O)[C@H]1O [Ligustroflavone] | 0.105 | 0.0603 |
| O=C(O)Cc1c(C=CC(=O)OC(Cc2ccc(O)c(O)c2)C(=O)O)ccc(O)c1O (stereo not given) [Salvianolic Acid D] | -0.0658 | 0.105 |
| CCOC(=O)c1c(C(=O)OCC)c(O)c2ccccc2c1O [Rubidate] | 0.0573 | 0.128 |
| OCC1=C[C@@H](O)[C@]2(O[C@@H]3O[C@H](CO)[C@@H](O)[C@H](O)[C@H]3O)C=CO[C@@H](O[C@@H]3O[C@H](CO)[C@@H](O)[C@H](O)[C@H]3O)[C@H]12 [Melittoside] | -0.134 | 0.096 |
| COc1c2c(cc3oc(CO)cc(=O)c13)O[C@H](C(C)(C)O)C2 [Cimifugin] | 0.0139 | -0.0036 |
| COC(=O)[C@H]1O[C@@H](Oc2cc3oc(-c4ccc(O)cc4)cc(=O)c3c(O)c2O)[C@H](O)[C@@H](O)[C@@H]1O [Scutellarin Methyl Ester] | -0.156 | -0.014 |
| O=c1c(O)c(-c2ccc(O)cc2O)oc2cc(O)cc(O)c12 [Morin] | 0.0612 | 0.0351 |
| COC(=O)C1=CO[C@@H](O[C@@H]2O[C@H](CO)[C@@H](O)[C@H](O)[C@H]2O)[C@@H]2[C@H](C)O[C@@H](O)C[C@H]12 [Morroniside] | 0.0778 | 0.186 |
| NC(=O)NC1NC(=O)NC1=O (stereo not given) [Allantoin] | 0.029 | 0.00746 |
| O=C(O)/C=C/c1ccc(O)c(O)c1 [Caffeic acid] | 0.0395 | 0.0424 |
| CC1OC(OC2C(OC3CCC4(C)C(CCC5(C)C4CC=C4C6CC(C)(C)CCC6(C(=O)OC6OC(COC7OC(CO)C(O)C(O)C7O)C(O)C(O)C6O)CCC45C)C3(C)CO)OCC(O)C2O)C(O)C(O)C1O (stereo not given) [Dipsacoside B] | -0.0161 ± 0.011 | 0.00385 ± 0.11 |
| C[C@@H]1O[C@@H](OC[C@H]2O[C@@H](OCCc3ccc(O)c(O)c3)[C@H](O)[C@@H](O[C@@H]3O[C@@H](C)[C@H](O)[C@@H](O)[C@H]3O)[C@@H]2OC(=O)/C=C/c2ccc(O)c(O)c2)[C@H](O)[C@H](O)[C@H]1O [Poliumoside] | 0.019 | 0.0718 |

| Compound | NHEJ repair efficiency (log10) [1] | HR repair efficiency (log10) [2] |
| --- | --- | --- |
| CC(=O)CCc1ccc(O)cc1 [Raspberry Ketone] | -0.163 | -0.0897 |
| O=C(/C=C/c1ccc(O)c(O)c1)O[C@@H]1[C@H](O)C[C@@](O)(C(=O)O)C[C@H]1OC(=O)/C=C/c1ccc(O)c(O)c1 [Isochlorogenic acid B] | 0.142 | 0.105 |
| COc1c(O)cc2c(c1O)C(=O)c1c(cc(C)c(O)c1OC)C2=O [Aurantio-obtusin] | 0.137 | 0.0361 |
| C=C[C@@H]1CNC(=S)O1 [Epigoitrin] | 0.17 | 0.212 |
| O=c1c(O[C@@H]2O[C@H](CO)[C@@H](O)[C@H](O)[C@H]2O[C@@H]2O[C@H](CO)[C@@H](O)[C@H](O)[C@H]2O)c(-c2ccc(O)c(O)c2)oc2cc(O)cc(O)c12 [Baimaside] | 0.0574 | 0.114 |
| O=C(CCc1ccc(O)cc1)c1c(O)cc(O)cc1O[C@@H]1OC(CO)[C@@H](O)[C@@H](O)C1O (stereo not given in full) [Phloridzin] | -0.0404 ± 0.071 | 0.0182 ± 0.039 |
| CC(=O)S[C@@H]1CC2=CC(=O)CC[C@]2(C)[C@H]2CC[C@@]3(C)[C@@H](CC[C@@]34CCC(=O)O4)[C@H]12 [Spironolactone] | 0.15 | -0.0059 |
| O=C(/C=C/c1ccc(O)c(O)c1)O[C@@H]1C[C@@](OC(=O)/C=C/c2ccc(O)c(O)c2)(C(=O)O)C[C@@H](O)[C@@H]1O [Cynarin (1,5-Di-O-caffeoylquinic acid)] | 0.0398 | 0.0943 |
| C[C@@H]1CCCCCCCCCCCCC(=O)C1 [Muscone] | 0.1 | 0.229 |
| c1cc2c(cc1O[C@H]1OC[C@H]3[C@@H]1CO[C@@H]3c1ccc3c(c1)OCO3)OCO2 [Sesamolin] | 0.101 | 0.22 |
| N[C@@H](Cc1ccc(O)c(O)c1)C(=O)O [Levodopa] | 0.0328 | 0.0905 |
| C[N+](C)(C)CC(=O)O [Betaine] | -0.243 | -0.337 |
| C[C@@H]1CC[C@@]2(OC1)O[C@H]1C[C@H]3[C@@H]4CC=C5C[C@@H](O)C[C@@H](O)[C@]5(C)[C@H]4CC[C@]3(C)[C@H]1[C@@H]2C [Ruscogenin] | -0.0127 | 0.181 |
| CC1OC(OC2C(C)OC(OC(=O)C34CCC(C)(C)CC3C3=CCC5C6(C)CCC(OC7OC(C(=O)O)C(OC8OC(CO)C(OC9OC(CO)C(O)C(O)C9O)C(O)C8O)C(OC8OCC(O)C(O)C8O)C7O)C(C)(C=O)C6CCC5(C)C3(C)CC4)C(OC3OCC(O)C(O)C3OC3OCC(O)C(O)C3O)C2O)C(O)C(OC2OCC(O)C(O)C2O)C1O (stereo not given) [Gypenoside] | 0.0642 | 0.115 |
| C[C@@H]1C(=O)O[C@H](C)[C@H]1C[C@@H](O)[C@](C)(O)[C@H]1CC[C@@]2(O)C3=CC(=O)[C@@H]4C[C@@H](O)[C@@H](O)C[C@]4(C)[C@H]3CC[C@]12C [Cyasterone] | 0.00995 | 0.0455 |
| O=c1cc(-c2ccc(O)c(-c3c(O)cc(O)c4c(=O)cc(-c5ccc(O)cc5)oc34)c2)oc2cc(O)cc(O)c12 [Amentoflavone] | 0.0928 | 0.0831 |
| CC1=C2C(=O)O[C@@H](c3ccoc3)[C@]2(C)CCC1 [Fraxinellone] | 0.105 | 0.113 |
| COc1c2occc2cc2ccc(=O)oc12 [Xanthotoxin] | -0.261 | -0.0664 |
| O=C(O)c1ccccc1 [Benzoic Acid] | -0.0219 | 0.137 |
| O=c1c(-c2ccc(O)c(O)c2)coc2c([C@@H]3O[C@H](CO)[C@@H](O)[C@H](O)[C@H]3O)c(O)ccc12 [3-Hydroxy Puerarin] | -0.187 | -0.112 |
| O=C1C[C@@H](c2ccccc2)Oc2cc(O)cc(O)c21 [Pinocembrin] | 0.123 | 0.0891 |
| COc1c(O[C@@H]2O[C@H](C(=O)O)[C@@H](O)[C@H](O)[C@H]2O)cc(O)c2c(=O)cc(-c3ccccc3)oc12 [Wogonoside] | -0.0783 | -0.00302 |
| O=c1cc(-c2ccccc2)oc2cc(O)cc(O)c12 [Chrysin] | 0.01 | -0.15 |
| O=c1cc(-c2ccccc2)oc2cc(O)c(O)c(O)c12 [Baicalein] | 0.203 | 0.17 |
| O=c1c(O[C@@H]2O[C@H](CO)[C@@H](O)[C@H](O)[C@H]2O)c(-c2ccc(O)c(O)c2)oc2cc(O)cc(O)c12 [Isoquercitrin] | -0.0426 | 0.0777 |
| CC(=O)O[C@@H]1C[C@@]23C[C@@]24CC[C@H](O[C@@H]2OC[C@@H](O)[C@H](O)[C@H]2O)C(C)(C)[C@@H]4CC=C3[C@]2(C)C[C@@H]3OC4(C[C@@H](C)[C@@H]3[C@@]12C)OC(O)C1(C)OC41 (stereo not given in full) [Cimicifugoside] | 0.0323 | 0.0562 |
| OC[C@H]1O[C@@H](Oc2cc3c(O)cc(O)cc3[o+]c2-c2ccc(O)c(O)c2)[C@H](O)[C@@H](O)[C@@H]1O [Cyanidin3-o-glucoside] | -0.035 | 0.142 |

Reference: the supplement of paper PMC7380943
